A selection: hits, their analogues and other compounds. The true share with any hit is near 19%.
DT40 TDP1 no CPT: qHTS for Inhibitors of human tyrosyl-DNA phosphodiesterase 1 (TDP1): qHTS in cells in absence of CPT; 420,000 compounds, 15% hits; Potency, µM (titrated, usually from 46.2 µM), actives largely listed as inhibitors; DT40 Tdp1-/- hTDP1 cells, no CPT, ATP luminescence, 48 h; also: nearly all actives have a fitted effect of over 55% in size
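Readout: luminescence from CellTiter-Glo after 30 min in the dark at RT. Cells: DT40 Tdp1-/- with stable hTDP1, 400/well. Exposure: compounds alone, ≥48 hr, 37 °C.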
IL1B secr inh: inflammasome signaling inhibition, IL-1 beta readout. THP-1 LPS/ATP IL-1B secretion, AlphaLISA, 16 h; stronger effect = lower value. activity change, % at 57.5 µM. 360,000 compounds, 4.7% hits. AID 743279; in the data active = activity change below about -50%; inconclusive = mostly about -30% to -49%
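THP-1 cells pretreated 1 hr with compounds (up to 57.5 uM final), then stimulated with LPS (250 ng/mL final) plus ATP (1.25 mM final); secreted IL-1B measured by AlphaLISA after 16 hr, decreased signal indicating inhibition.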
DT40 TDP1 CPT: DT40-hTDP1 cell growth loss with CPT. chicken DT40 Tdp1-/-;hTDP1 cells + 20 nM CPT, ATP luminescence, 48 h. Potency, µM (doses to about 46.2 µM), hits mostly inhibitors. 420,000 compounds, 12% hits; also: nearly all actives have a fitted effect of over 55% in size
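Chicken DT40 Tdp1-/- cells stably complemented with human TDP1 were seeded at 400 cells/well in medium containing 20 nM camptothecin, exposed to pin-transferred compounds, and grown at 37 °C for at least 48 hr. Viability was read as ATP luminescence.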
HT1080-NT tox: kills 2HG-producing HT-1080-NT fibrosarcoma cells | HT-1080-NT fibrosarcoma viability, CellTiter-Glo ATP luminescence, 48 h | Potency, µM (highest dose often 46.1 µM), most hits filed as cytotoxic | 360,000 compounds, 1.6% hits;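 also: NT is the 2HG producing partner of a matched IDH1 knockdown line; nearly all actives have a fitted effect of over 55% in size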
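Viability by CellTiter-Glo luminescence after 48 h compound exposure at 37C of HT-1080-NT cells (750/well, RPMI, 5% FBS). % activity scaled between DMSO wells and medium-only wells, then curve-fitted and categorized by curve class.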
HT1080 IDH1KD tx: kills HT-1080 cells with IDH1 knockdown. HT-1080 IDH1 knockdown viability, ATP luminescence, 48 h. Potency, µM (top dose mostly 46.1 µM), actives largely listed as cytotoxic. 360,000 compounds, 2% hits
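In this qHTS, HT-1080 cells depleted of IDH1 are exposed for 48 h at 37 °C to compound titrations. Toxicity is scored from CellTiter-Glo luminescence, with DMSO as full viability and medium alone as none.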
Hits are given with their value; – = inactive; ? = inconclusive; · = not tested or not shown; [ ] = another dose, or the depositor's remark. Unless noted, calls follow the shape of the dose curve; as a rule, active = well fitted curve in the direction sought with a large enough effect; inconclusive = small, poorly fitted or top-dose-only effect, or another doubt; inactive = no such curve, though single readings can be large; an effect the other way counts as inactive or inconclusive.

SMILES | DT40 TDP1 no CPT | IL1B secr inh | DT40 TDP1 CPT | HT1080-NT tox | HT1080 IDH1KD tx
COc1ccc(N2CCN(c3nc(-c4cccs4)nc4ccccc34)CC2)cc1 | 23.1µM | – | ? | – | –
O=C(c1cccc(F)c1)N(Cc1cc2cc3c(cc2nc1N1CCOCC1)CCC3)CC1CCCO1 (configuration not stated) | – | · | –[9.04 µM] | · | ·
O=C(c1cc(F)ccc1F)C1CCCN(Cc2cccn2-c2ccccn2)C1 (configuration not stated) | ? | ? | ? | – | –
O=c1c2c([N+](=O)[O-])cc([N+](=O)[O-])cc2sn1Cc1ccccc1 | 5.17µM | -105.1 | 5.17µM | ? | ?
Cc1ccc(NS(=O)(=O)c2ccc3c(c2)NC(=O)CCS3)c(Br)c1 | – | – | ? | – | –
C#CCOCCOCCOCCNc1nc(N2CCN(C(=O)[C@H](CCCCN)n3cc(CC(C)O)nn3)CC2)nc(N2CCN(C(=O)[C@H](CCCCN)n3cc(CC(C)O)nn3)CC2)n1 (some centres not stated) | – | – | – | – | –
Cc1ccc(S(=O)(=O)N2[C@@H](c3ccc(C(C)(C)C)cc3)C(C(=O)O)=CC[C@H]2c2ccc(C(C)C)cc2)cc1 | ? | – | ? | ? | ?
NC(=S)N/N=C/c1ccccc1OC(=O)/C=C/c1ccccc1 | 0.517µM | ? | 5.17µM | – | –
CCOc1cc(CNCCSc2nnnn2C)cc(Br)c1OCc1ccc(F)cc1 | ? | -87.3 | ? | 23.1µM | –
CC(C)(C)n1nnnc1C(c1ccc(F)cc1)N(Cc1ccc(F)cc1)Cc1ccco1 (configuration not stated) | ? | – | ? | – | –
Cc1ccc(C(C)(C)NC(=O)C2CCC(=O)N(Cc3ccccc3F)C2)cc1 (configuration not stated) | ? | – | ? | – | –
COc1cc(/C=C/C(=O)NC(=O)c2ccccc2O)ccc1O | – | – | – | – | –
CCc1cc2c(=O)nc3n(c2s1)Cc1ccccc1/C3=C(/O)c1ccccc1Cl | 8.2µM | – | 8.2µM | – | –
CCOc1ncccc1C(=O)Nc1ccc(C)c(S(=O)(=O)N2CCCCCC2)c1 | ? | – | 18µM | –[9.24 µM] | –
CN(C)CCNC(=O)c1cc2sc3ccccc3c2s1 | 23.1µM | -70.9 | ? | 20.6µM | 23.1µM
COc1ccc(OC)c(S(=O)(=O)N(C)CC(=O)Nc2ccccc2OC)c1 | ? | – | – | – | –
CCN(CC(O)COc1ccc(OCC(O)CN(CC)C2CCCCC2)cc1)C1CCCCC1 (configuration not stated) | ? | -66 | ? | – | ?
CC(=O)Nc1ccc(S(=O)(=O)Oc2ccc(/C=N/NC(=O)c3ccc(Cl)cc3)cc2)cc1 | 16µM | – | 21µM | ? | –
CCOc1cc(/C=C\c2nc(O)c([N+](=O)[O-])c(=O)[nH]2)ccc1OC(C)C | – | – | – | – | –
O=C(CN1CCN(S(=O)(=O)c2ccc(F)cc2)CC1)c1ccc(O)c(O)c1 | 23µM | – | ? | – | –
COc1cccc2sc(N3CCN(C(=O)CS(=O)(=O)c4ccc(Cl)cc4)CC3)nc12 | 18µM | · | 16µM | · | ·
COc1cccc(NC(=O)CN(C)CC(=O)Nc2ccc(C)cc2Cl)c1 | 13µM | – | ? | – | –
CCC1=NN(C(=O)CCc2ccccc2O)C(O)(C(F)(F)F)C1 (configuration not stated) | ? | – | – | – | –
Cc1nc2ccc(NS(=O)(=O)c3ccc(F)cc3F)cc2s1 | ? | – | ? | – | –
Cn1nnnc1SCCCNCc1ccccc1OCc1ccccc1Cl | 4.6µM | · | 5.2µM | · | ·
SMILES | DT40 TDP1 no CPT | IL1B secr inh | DT40 TDP1 CPT | HT1080-NT tox | HT1080 IDH1KD tx
CC(C)CC(N)c1csc(Nc2ccc(S(C)(=O)=O)cc2)n1 (configuration not stated) | – | – | – | – | –
COc1ccccc1C(=O)NNC1=C(C(=O)C(F)(F)F)CCC1 | ? | – | ? | 3.55µM | 2.24µM
CCOc1cccc(C(=O)Nc2cccc(-c3nnc(-c4ccc(C)cc4)o3)c2)c1 | ? | – | 18.4µM | – | –
Cc1nc(-c2ccccc2)sc1-c1ccc(SCC(=O)Nc2cccc(C(F)(F)F)c2)nn1 | – | · | ? | · | ·
CCOC(=O)c1sc2c(c1C)C(c1cccs1)C1=C(CCCC1=O)N2 (configuration not stated) | 16µM | – | ? | – | ?
O=C(CC(CC(=O)c1ccc(Br)cc1)c1cccnc1)c1ccc(Br)cc1 | 15µM | – | 15µM | ? | –
O=S1(=O)CC(N2CCSCC2)CN1Cc1cn(Cc2ccc(C(F)(F)F)cc2)nn1 (configuration not stated) | – | – | – | – | –
